The supplement of paper PMC12636033
± gives the standard deviation of the averaged measurements. In all, about 33,000 sequences were measured (“E-score (rank enrichment, -0.5 to 0.5)”: median about -0.0028, highest 2% from about 0.23 on). The sample holds the highest values, similar sequences and a random draw of the others, so the mix is not that of the screen.

system: 2Sb-muMax20 (muMax20 with two 1,3-bis(methyl)benzene Cys staples, A13C/A17C and Q88C/A92C, C-terminal Lys); assay: PBM 8-mer E-score (E-score (rank enrichment, -0.5 to 0.5)); higher = stronger preferential binding
Protocol: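 Protein binding microarray (universal PBM chip covering all 10-mers in fixed probe flanks) with chemically synthesized human Max(13-93) bHLH-LZ analogs (not full-length Max) bearing noncanonical residues (hArg, Tha, Aib, Nle at 65) and aromatic Cys staples. Read-out per 8-mer (and its reverse complement): E-score (rank-based enrichment, -0.5 to 0.5) and Z-score of median probe intensity.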

| Sequence | PBM 8-mer E-score |
| --- | --- |
| ATTAATTC | 0.105 ± 0.042 |
| AAGTTGAA | 0.0152 ± 0.0042 |
| ATAAAGCG | 0.0637 ± 0.015 |
| CGGGGTAA | 0.19 ± 0.055 |
| AGTGGGCC | -0.212 ± 0.019 |
| ATGGCCAT | 0.238 ± 0.048 |
| ACGCACAG | -0.146 ± 0.017 |
| CTCATTAA | 0.154 ± 0.064 |
| AAAGCGCA | 0.0962 ± 0.09 |
| ACGTTATG | 0.2695 ± 0.0015 |
| GCGGGGGA | 0.0111 ± 0.068 |
| ACTTTATC | 0.00955 ± 0.014 |
| ATTCATAG | 0.0979 ± 0.039 |
| AAGCAATC | 0.256 ± 0.026 |
| AATTTCCC | 0.301 ± 0.032 |
| ATTTGGGG | 0.267 ± 0.0073 |
| CATATCCG | 0.0256 ± 0.071 |
| TGAAGTAA | 0.1 ± 0.05 |
| TGTAGAAA | 0.236 ± 0.0088 |
| AGTGGGCG | 0.237 ± 0.019 |
| ACCCCTAT | 0.252 ± 0.081 |
| TACACACA | 0.00095 ± 0.038 |
| CGCGACCG | -0.221 ± 0.029 |
| CAAGAGTC | -0.073 ± 0.074 |
| ATTGGGAA | 0.192 ± 0.0077 |

| Sequence | PBM 8-mer E-score |
| --- | --- |
| CGGACTCA | -0.147 ± 0.028 |
| GTACCCAA | 0.153 ± 0.0022 |
| GTTGTCTA | -0.0541 ± 0.029 |
| CGGTAGCA | 0.0259 ± 0.0084 |
| ATATACTC | 0.173 ± 0.053 |
| CTATTCAC | -0.0182 ± 0.015 |
| CAAATTCG | 0.000655 ± 0.064 |
| CGGCCCAA | -0.0811 ± 0.15 |
| AAGTATTA | 0.157 ± 0.094 |
| AATCACGA | -0.0273 ± 0.0012 |
| ACAGTACC | -0.0999 ± 0.06 |
| AATATGGG | 0.178 ± 0.024 |
| CCCACTTC | 0.184 ± 0.051 |
| GAGTTCCA | -0.117 ± 0.052 |
| AAATAAAT | 0.172 ± 0.013 |
| CGTAGCAA | -0.0306 ± 0.0061 |
| AAAATGCC | 0.00067 ± 0.042 |
| AAAATATG | 0.143 ± 0.05 |
| TGCATTAA | 0.267 ± 0.01 |
| ACCGTGAG | -0.24 ± 0.025 |
| TACCTTAA | -0.0174 ± 0.012 |
| AACCCCCA | -0.318 ± 0.021 |
| CTCTAATA | 0.0986 ± 0.022 |
| CTAATGTC | -0.0718 ± 0.018 |
| ATGTAGAG | 0.0764 ± 0.027 |

| Sequence | PBM 8-mer E-score |
| --- | --- |
| ACTAATTA | 0.226 ± 0.024 |
| AACATGCA | 0.203 ± 0.011 |
| ACTGCGCC | -0.18 ± 0.0093 |
| AATTGGAA | 0.00538 ± 0.0076 |
| AGCGACCG | -0.22 ± 0.0069 |
| ATAACATG | 0.192 ± 0.035 |
| GACAGGAC | -0.0924 ± 0.0031 |
| AATGCGTA | 0.192 ± 0.017 |
| ACCGTCAT | 0.0687 ± 0.082 |
| CGATTCCC | 0.142 ± 0.0041 |
| GTGCGAAC | -0.083 ± 0.0049 |
| ACGTATGA | 0.127 ± 0.02 |
| ATCGGTGG | -0.0489 ± 0.0043 |
| ATTATACG | 0.0799 ± 0.014 |
| TGCCCAAA | -0.17 ± 0.028 |
| TGATGGCA | 0.0723 ± 0.063 |
| CGTGGAGA | 0.0751 ± 0.065 |
| TATATACA | 0.173 ± 0.0038 |
| TCCCATAA | 0.0657 ± 0.052 |
| AATAGAGC | 0.0926 ± 0.04 |
| GAACGTGA | 0.00502 ± 0.1 |
| AAAATCAG | -0.00194 ± 0.044 |
| GTTGAAAA | 0.103 ± 0.084 |
| CATGTACA | 0.125 ± 0.1 |
| ATAATGGG | 0.238 ± 0.034 |

| Sequence | PBM 8-mer E-score |
| --- | --- |
| TATTAAAA | 0.142 ± 0.065 |
| CATCTTGA | -0.0488 ± 0.041 |
| GACCAGCA | 0.0345 ± 0.019 |
| ATTAGTCA | 0.172 ± 0.041 |
| TATGGGGA | 0.28 ± 0.014 |
| CACACTGA | -0.0965 ± 0.055 |
| CATGCAAC | 0.247 ± 0.027 |
| AATTACCC | 0.286 ± 0.012 |
| ATATGAAT | 0.269 ± 0.0035 |
| CCGCCCCC | -0.265 ± 0.034 |
| GTATAAAA | 0.247 ± 0.042 |
| GATACGTA | 0.081 ± 0.0043 |
| CCTGGTTA | -0.0217 ± 0.078 |
| ATCCCCTC | 0.2637 ± 0.0019 |
| CTATCCCC | 0.121 ± 0.0091 |
| GTTTCTTA | 0.0179 ± 0.046 |
| GTCCCCGA | 0.0628 ± 0.032 |
| AGTCATTA | 0.0586 ± 0.056 |
| AGCTCTAG | -0.0829 ± 0.017 |
| AGACAATC | 0.113 ± 0.029 |
| GGAGGTTA | 0.0654 ± 0.011 |
| GTCGAGAC | 0.0609 ± 0.045 |
| CGTAATAG | 0.168 ± 0.063 |
| GAGGACGA | -0.0985 ± 0.014 |
| GCATGCGC | 0.112 ± 0.049 |

| Sequence | PBM 8-mer E-score |
| --- | --- |
| GAAATACA | -0.0423 ± 0.015 |
| CGACGCCC | 9e-05 ± 0.053 |
| CACTTAAG | 0.0265 ± 0.011 |
| TATAGATA | 0.213 ± 0.042 |
| AAGGAATC | -0.0571 ± 0.08 |
| GGTTTAAC | -0.0252 ± 0.0077 |
| CCCGAGAG | -0.255 ± 0.041 |
| GTATTTTA | 0.0366 ± 0.0083 |
| ATCTGTCC | 0.0828 ± 0.032 |
| ACTCTTTG | 0.0269 ± 0.0091 |
| ATATTATG | 0.277 ± 0.026 |
| AACCATAC | -0.0703 ± 0.11 |
| CCAATCTA | 0.094 ± 0.0061 |
| GGCCGGCC | -0.285 ± 0.0086 |
| ACCGTCCG | -0.254 ± 0.034 |
| ACCCTCCC | 0.289 ± 0.04 |
| AACTATAA | 0.102 ± 0.024 |
| AATTAGCT | 0.164 ± 0.022 |
| GACTTTCC | -0.0524 ± 0.043 |
| CACAGCAA | 0.0823 ± 0.098 |
| ATGAGGGA | 0.191 ± 0.062 |
| CGGAATGA | -0.065 ± 0.018 |
| CAGGAAAC | -0.0883 ± 0.035 |
| TCCCCCAA | -0.179 ± 0.0084 |
| CCACAACA | 0.0344 ± 0.024 |

| Sequence | PBM 8-mer E-score |
| --- | --- |
| GCTCTGGA | -0.0441 ± 0.02 |
| AATGGCGT | 0.0723 ± 0.025 |
| CTTGGGGA | 0.269 ± 0.046 |
| CCGTGTTA | 0.0249 ± 0.014 |
| AATACAAA | 0.293 ± 0.0033 |
| AACAATGG | 0.0925 ± 0.024 |
| CACGTGTA | 0.3871 ± 0.0038 |
| AGTGGGGG | 0.085 ± 0.077 |
| CACCATTA | -0.044 ± 0.042 |
| CCAGACGC | -0.135 ± 0.041 |
| CAAAGGAA | 0.047 ± 0.054 |
| CACGTGCG | 0.39 ± 0.022 |
| CGAAAACC | -0.0224 ± 0.019 |
| GCCCCTCC | 0.274 ± 0.099 |
| AGAGACCA | 0.0299 ± 0.014 |
| ACCGCTAT | -0.0561 ± 0.049 |
| AAGACACG | 0.23 ± 0.029 |
| ACCCCAGT | 0.336 ± 0.028 |
| CGAACAAA | 0.261 ± 0.021 |
| AAAGAGGG | 0.0479 ± 0.037 |
| ACAATAAC | 0.18 ± 0.04 |
| CCAAATGG | -0.0949 ± 0.091 |
| CCCCACCG | 0.11 ± 0.1 |
| ACAGGTCT | -0.101 ± 0.015 |
| CCTATCGA | 0.15 ± 0.023 |

| Sequence | PBM 8-mer E-score |
| --- | --- |
| CTAAGTAC | 0.0248 ± 0.0083 |
| CTATAGCC | 0.0346 ± 0.087 |
| AAATAACG | 0.273 ± 0.017 |
| GCCCCGCA | 0.0269 ± 0.056 |
| GCTACCCC | -0.0378 ± 0.075 |
| ATATTCAT | 0.238 ± 0.022 |
| GTAGCTAC | 0.0481 ± 0.06 |
| ACGTGTTC | 0.103 ± 0.017 |
| AAGGGTCT | 0.00286 ± 0.1 |
| AAAACATA | 0.1684 ± 0.0003 |
| AAACACAA | 0.153 ± 0.0061 |
| CTATTTCC | 0.259 ± 0.0072 |
| AACCACGT | 0.304 ± 0.0045 |
| ATAGATAA | 0.185 ± 0.09 |
| ATACTACG | 0.0847 ± 0.053 |
| CCCAAGTA | 0.209 ± 0.045 |
| ATAGCAAC | 0.031 ± 0.02 |
| ATCTACTG | -0.00445 ± 0.014 |
| CACGCGTC | 0.2 ± 0.0088 |
| GCATATGC | 0.259 ± 0.011 |
| CGTCCACG | -0.0278 ± 0.092 |
| ACGTGGGA | 0.203 ± 0.044 |
